In PubChem BioAssay (Tox21):
Records with an inconclusive call do not appear. Active and inactive are the calls of the source. Calls follow the shape of the dose curve; as a rule, active = well fitted curve in the direction sought with a large enough effect in the repeat runs; inconclusive = weak or mixed curves; inactive = no such curve, though single readings can be large; an effect the other way counts as inactive or inconclusive.

What was measured:
[1] = A CellTox Green Cytotoxicity Assay to monitor cytotoxicity in HEK293 cells - 40 hour (AID 1224871); also: nearly all actives have a fitted effect of over 45% in size; also: potency is read from the fitted curve at half-maximal effect
In short: (§1)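 Tox21 screen in HEK293: membrane-impermeant cyanine dye fluoresces on binding dead-cell DNA; compound pinned 5 h post-seeding, plates held at 37 C, signal read repeatedly through 40 h.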

[2] = qHTS RealTime-Glo MT Cell Viability Assay in HEK293 cells - 16 hour (AID 1224872); also: nearly all actives have a fitted effect of over 50% in size; also: potency is read from the fitted curve at half-maximal effect
In short: (§2)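 Assay medium contained NanoLuc luciferase plus cell-permeant prosubstrate, added with HEK293 cells at 600 cells/well. After 5 h at 37 C/5% CO2 compounds were added; plates stayed at 37 C for 40 h with serial luminescence reads.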

[3] = qHTS RealTime-Glo MT Cell Viability Assay in HepG2 cells - 8 hour (AID 1224873); also: nearly all actives have a fitted effect of over 55% in size; also: potency is read from the fitted curve at half-maximal effect
In short: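 HepG2 cells (600/well) mixed with RealTime-Glo MT reagent, settled 5 h at 37 C/5% CO2 before compound addition. Nonlytic NanoLuc luminescence from viable-cell prosubstrate reduction read repeatedly during 40 h treatment at 37 C.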

[4] = qHTS RealTime-Glo MT Cell Viability Assay in HEK293 cells - 40 hour (AID 1224874); settings: RealTime-Glo luminescence; max response: active compounds read low; also: nearly all actives have a fitted effect of over 50% in size; also: potency is read from the fitted curve at half-maximal effect
In short: (§3)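 HEK293 + NanoLuc + prosubstrate, 600 cells/well; 5 h, 37 C/5% CO2; compound 23 nL in DMSO by pintool; 37 C; luminescence read at 0, 8, 16, 24, 32 and 40 h time points.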

[5] = A CellTox Green Cytotoxicity Assay to monitor cytotoxicity in HEK293 cells - 24 hour (AID 1224875); also: nearly all actives have a fitted effect of over 45% in size; also: potency is read from the fitted curve at half-maximal effect
In short: as §1

[6] = A CellTox Green Cytotoxicity Assay to monitor cytotoxicity in HepG2 cells - 16 hour (AID 1224876); also: nearly all actives have a fitted effect of over 45% in size; also: potency is read from the fitted curve at half-maximal effect
In short: (§4)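 Measurements at 0, 8, 16, 24, 32 and 40 h of treatment captured CellTox Green fluorescence in HepG2 cells that had been co-plated with reagent and preincubated 5 h at 37 C/5% CO2.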

[7] = qHTS RealTime-Glo MT Cell Viability Assay in HepG2 cells - 32 hour (AID 1224877); also: nearly all actives have a fitted effect of over 55% in size; also: potency is read from the fitted curve at half-maximal effect
In short: (§5)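 qHTS, HepG2, 600 cells/well, RealTime-Glo (NanoLuc + prosubstrate) added with cells; 5 h preincubation; DMSO compound addition; 37 C; luminescence at 0/8/16/24/32/40 h.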

[8] = A CellTox Green Cytotoxicity Assay to monitor cytotoxicity in HepG2 cells - 24 hour (AID 1224878); also: nearly all actives have a fitted effect of over 45% in size; also: potency is read from the fitted curve at half-maximal effect
In short: as §4

[9] = A CellTox Green Cytotoxicity Assay to monitor cytotoxicity in HepG2 cells - 40 hour (AID 1224879); also: nearly all actives have a fitted effect of over 40% in size; also: potency is read from the fitted curve at half-maximal effect
In short: as §4

[10] = qHTS RealTime-Glo MT Cell Viability Assay in HEK293 cells - 0 hour (AID 1224880)
In short: as §3

[11] = A CellTox Green Cytotoxicity Assay to monitor cytotoxicity in HepG2 cells - 0 hour (AID 1224882); also: nearly all actives have a fitted effect of over 35% in size
In short: as §4

[12] = A CellTox Green Cytotoxicity Assay to monitor cytotoxicity in HepG2 cells - 32 hour (AID 1224883); also: nearly all actives have a fitted effect of over 50% in size; also: potency is read from the fitted curve at half-maximal effect
In short: as §4

[13] = A CellTox Green Cytotoxicity Assay to monitor cytotoxicity in HEK293 cells - 8 hour (AID 1224884); also: nearly all actives have a fitted effect of over 35% in size; also: potency is read from the fitted curve at half-maximal effect
In short: as §1

[14] = qHTS RealTime-Glo MT Cell Viability Assay in HEK293 cells - 24 hour (AID 1224886); also: nearly all actives have a fitted effect of over 50% in size; also: potency is read from the fitted curve at half-maximal effect
In short: as §2

[15] = qHTS RealTime-Glo MT Cell Viability Assay in HEK293 cells - 8 hour (AID 1224887); also: nearly all actives have a fitted effect of over 50% in size; also: potency is read from the fitted curve at half-maximal effect
In short: as §3

[16] = A CellTox Green Cytotoxicity Assay to monitor cytotoxicity in HEK293 cells - 16 hour (AID 1224888); also: nearly all actives have a fitted effect of over 35% in size; also: potency is read from the fitted curve at half-maximal effect
In short: as §1

[17] = qHTS RealTime-Glo MT Cell Viability Assay in HepG2 cells - 0 hour (AID 1224889); also: nearly all actives have a fitted effect of over 50% in size
In short: as §5

[18] = A CellTox Green Cytotoxicity Assay to monitor cytotoxicity in HepG2 cells - 8 hour (AID 1224890); also: nearly all actives have a fitted effect of over 45% in size; also: potency is read from the fitted curve at half-maximal effect
In short: as §4

[19] = A CellTox Green Cytotoxicity Assay to monitor cytotoxicity in HEK293 cells - 32 hour (AID 1224881); also: nearly all actives have a fitted effect of over 40% in size; also: potency is read from the fitted curve at half-maximal effect
In short: as §1

[20] = qHTS RealTime-Glo MT Cell Viability Assay in HepG2 cells - 16 hour (AID 1224885); also: nearly all actives have a fitted effect of over 50% in size; also: potency is read from the fitted curve at half-maximal effect
In short: as §5
% is scaled to controls: 0 for no effect and ±100 for the full control effect.

FC(F)(F)c1ccccc1Cl
inactive: Potency [1] | Potency [2] | Potency [3] | max response [4] -1.41% | Potency [5] | Potency [6] | Potency [7] | Potency [8] | Potency [9] | Potency [10] | Potency [11] | Potency [12] | Potency [13] | Potency [14] | Potency [15] | Potency [16] | Potency [17] | Potency [18]

O=[N+]([O-])c1ccc(O/N=C/c2cc(Br)c(O)c(Br)c2)c([N+](=O)[O-])c1
active: Potency [2] 43.4 µM | Potency [4] 43.4 µM | Potency [14] 48.7 µM
inactive: Potency [1] | Potency [3] | Potency [5] | Potency [6] | Potency [8] | Potency [10] | Potency [19] | Potency [11] | Potency [12] | Potency [13] | Potency [20] | Potency [16] | Potency [17]

CN1C(=O)c2ccccc2C1=O
inactive: Potency [1] | Potency [2] | Potency [3] | Potency [5] | Potency [6] | Potency [7] | Potency [8] | Potency [9] | Potency [10] | Potency [11] | Potency [13] | Potency [20] | Potency [15] | Potency [16]

O=C1CCCCCCCCCCOCCCCO1
active: Potency [1] 49 µM | Potency [19] 49 µM
inactive: Potency [2] | Potency [3] | max response [4] -14.4% | Potency [6] | Potency [7] | Potency [8] | Potency [9] | Potency [10] | Potency [12] | Potency [13] | Potency [20] | Potency [14] | Potency [15] | Potency [16] | Potency [17] | Potency [18]

CC1(C)[C@H](C(=O)O)N2C(=O)C[C@H]2S1(=O)=O
inactive: Potency [1] | Potency [2] | Potency [3] | max response [4] 1.99% | Potency [5] | Potency [6] | Potency [7] | Potency [8] | Potency [9] | Potency [10] | Potency [11] | Potency [12] | Potency [13] | Potency [14] | Potency [15] | Potency [16] | Potency [17]

Oc1c(I)cc(I)c2cccnc12
inactive: Potency [1] | Potency [2] | Potency [3] | Potency [5] | Potency [6] | Potency [7] | Potency [8] | Potency [9] | Potency [10] | Potency [19] | Potency [12] | Potency [13] | Potency [20] | Potency [15] | Potency [16] | Potency [18]

Nc1nnc(-c2ccc([N+](=O)[O-])o2)o1
inactive: Potency [1] | Potency [2] | Potency [3] | max response [4] -27% | Potency [6] | Potency [8] | Potency [10] | Potency [11] | Potency [13] | Potency [14] | Potency [15] | Potency [16] | Potency [17] | Potency [18]

CC(C)COCC(CN(Cc1ccccc1)c1ccccc1)N1CCCC1 (configuration not stated)
inactive: Potency [17]
active: Potency [1] 21.3 µM | Potency [2] 8.49 µM | Potency [3] 23.9 µM | Potency [4] 10.7 µM | Potency [5] 23.9 µM | Potency [6] 21.3 µM | Potency [7] 21.3 µM | Potency [8] 23.9 µM | Potency [9] 19 µM | Potency [19] 23.9 µM | Potency [12] 21.3 µM | Potency [13] 21.3 µM | Potency [20] 21.3 µM | Potency [14] 15.1 µM | Potency [15] 15.1 µM | Potency [16] 23.9 µM | Potency [18] 23.9 µM

CCOc1ccc(Cc2nccc3cc(OCC)c(OCC)cc23)cc1OCC
active: Potency [2] 9.52 µM | Potency [3] 12 µM | Potency [4] 5.35 µM | Potency [9] 7.56 µM | Potency [12] 5.35 µM | Potency [20] 19 µM | Potency [14] 7.56 µM | Potency [15] 10.7 µM
inactive: Potency [1] | Potency [5] | Potency [6] | Potency [8] | Potency [10] | Potency [19] | Potency [11] | Potency [13] | Potency [16] | Potency [17] | Potency [18]

CC1CC(OC(=O)C(O)c2ccccc2)CC(C)(C)N1C (configuration not stated)
inactive: Potency [1] | Potency [2] | Potency [3] | max response [4] 0.136% | Potency [5] | Potency [6] | Potency [7] | Potency [8] | Potency [10] | Potency [19] | Potency [11] | Potency [12] | Potency [13] | Potency [20] | Potency [14] | Potency [15] | Potency [16] | Potency [17] | Potency [18]

CCCCCCCC/C=C\CCCCCCCCO
inactive: Potency [1] | Potency [2] | Potency [3] | max response [4] 15% | Potency [5] | Potency [6] | Potency [7] | Potency [8] | Potency [9] | Potency [10] | Potency [12] | Potency [13] | Potency [20] | Potency [14] | Potency [15] | Potency [16] | Potency [18]

CC(C)(C)C(=O)C(=O)O
inactive: Potency [1] | Potency [2] | Potency [3] | max response [4] 0.984% | Potency [6] | Potency [7] | Potency [8] | Potency [10] | Potency [19] | Potency [11] | Potency [13] | Potency [20] | Potency [14] | Potency [15] | Potency [17]

C[C@@H](O)[C@H]1C(=O)N2C(C(=O)O)=C([C@H]3CCCO3)S[C@H]12
inactive: Potency [1] | Potency [2] | Potency [3] | max response [4] 5.96% | Potency [6] | Potency [7] | Potency [8] | Potency [9] | Potency [10] | Potency [19] | Potency [11] | Potency [12] | Potency [13] | Potency [20] | Potency [14] | Potency [15] | Potency [16] | Potency [17]

C1COC1
inactive: Potency [1] | Potency [2] | Potency [3] | max response [4] 6.53% | Potency [5] | Potency [6] | Potency [7] | Potency [8] | Potency [9] | Potency [10] | Potency [11] | Potency [12] | Potency [13] | Potency [14] | Potency [15] | Potency [16] | Potency [17] | Potency [18]
